Screening data: PubChem BioAssay, National Center for Advancing Translational Sciences (NCATS)
An excerpt weighted towards active compounds, which were near 21% of everything screened.
AMA1-RON2 inh – qHTS for Inhibitors of AMA1-RON; Towards Development of Antimalarial Drug Lead: Primary Screen | Potency, µM (titrated, usually from 58.2 µM), actives largely listed as inhibitors | actives 0.2% (n = 360,000) | AlphaScreen AMA1-biotinylated RON2 peptide binding | Plasmodium falciparum AMA1 (3D7) - RON2 peptide interaction; also: nearly all actives have a fitted effect of over 45% in size
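AMA1 (3D7) with his tag at 25 nM final met compounds first, then biotinylated RON2 peptide at 25 nM; detection used donor plus acceptor beads, 10 µg/mL apiece, read by AlphaScreen after 30 min at room temperature.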
Pf growth 48h – Primary qHTS for delayed death inhibitors of the malarial parasite plastid, 48 hour incubation. actives 5.9% (n = 310,000). Potency, µM (doses to about 28.7 µM), most hits filed as inhibitors. P. falciparum luciferase growth in erythrocytes, 48 h
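Luciferase-expressing parasites in RBCs, 2% Hct / 0.1% parasitemia final; RPMI 1640 + 0.5% Albumax; 37 C, 5% CO2, one generation; luminescence read-out, lower signal = inhibition.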
Cycloheximide cs – Cycloheximide Counterscreen for Small Molecule Inhibitors of Shiga Toxin. actives 12% (n = 300,000). cell reporter, cycloheximide protein synthesis inhibition counterscreen. max response, %; in the data active = max response mostly above about 13%, no sharp cut-off; inactive = mostly below about 14%; also: read at 38.3 µM for the half of the compounds with a filed dose
HCV inhibitor – qHTS Assay for Inhibitors of Hepatitis C Virus (HCV); actives 3.4% (n = 340,000); Huh7.5.1 HCVcc-Cre infection, luciferase reporter, 44 h; AID 651820, 2012; Potency, µM (series often up to 41.8 µM), actives largely listed as inhibitors
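Compounds are dispensed onto cells plated 4 h earlier at 1,000 per well, with HCVcc-Cre virus (about 0.5 moi) added next. Following 44 h of culture, luminescent signal is measured for 15 sec after 15 min with substrate at room temperature.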
Pf growth 96h – Primary qHTS for delayed death inhibitors of the malarial parasite plastid, 96 hour incubation. P. falciparum luciferase reporter growth, 96 h. Potency, µM (series often up to 28.7 µM), actives largely listed as inhibitors. actives 6.9% (n = 320,000). AID 504834, 2011
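Two parasite generations (96 h, 37 C, 5% CO2) of compound exposure in infected erythrocytes (0.05% parasitemia, 2% hematocrit). Luciferase-reporter P. falciparum; decreased luminescence indicates inhibited growth, aimed at apicoplast-acting delayed death.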
Shiga toxin inh – A qHTS for Small Molecule Inhibitors of Shiga Toxin | inhibition, % at 38.7 µM | actives 9.2% (n = 290,000) | AID 2315, 2010 | Vero cells, Shiga toxin protein synthesis inhibition reporter; in the data active = inhibition mostly above about 28%, no sharp cut-off; inactive = mostly below about 43%
Hits are given with their value; [ ] = dose if it differs, or a comment. Unless noted, calls follow the shape of the dose curve; as a rule, active = well fitted curve in the direction sought with a large enough effect; inconclusive = small, poorly fitted or top-dose-only effect, or another doubt; inactive = no such curve, though single readings can be large; an effect the other way counts as inactive or inconclusive.

For O=C(CSc1nnc(-c2ccncc2)o1)N1CCCC1 the results were AMA1-RON2 inh inactive, Pf growth 48h inconclusive, Cycloheximide cs inactive, HCV inhibitor inactive, Pf growth 96h inactive and Shiga toxin inh inactive.
`CCn1c(CCCNC(=O)c2cccs2)nc2ccccc21` gave AMA1-RON2 inh inactive, Pf growth 48h inactive, Cycloheximide cs inactive, HCV inhibitor inactive, Pf growth 96h inactive and Shiga toxin inh inactive.
For COc1ccc(C(=O)/C=C/c2ccsc2)cc1CSCC(=O)O the results were AMA1-RON2 inh inactive, Pf growth 48h inconclusive, Cycloheximide cs inactive, HCV inhibitor inactive, Pf growth 96h 6.6µM and Shiga toxin inh inactive.
COc1ccc(-c2nc(NC(=O)Cn3c(=O)oc4ccccc43)sc2C)cc1 was read as AMA1-RON2 inh inactive, Pf growth 48h inactive, Cycloheximide cs inactive, HCV inhibitor inconclusive, Pf growth 96h inconclusive and Shiga toxin inh inactive.
C=CCn1nc(-c2ccccc2)cc1C(=O)OCC was read as AMA1-RON2 inh inactive and HCV inhibitor inactive.
Screening COc1ccc2c(c1)oc(=O)c1ccccc12 returned AMA1-RON2 inh inactive, Pf growth 48h inactive, Cycloheximide cs 33, HCV inhibitor inconclusive, Pf growth 96h inactive and Shiga toxin inh 71.
For CSc1cccc(NC(=O)COc2ccccc2)c1 the results were AMA1-RON2 inh inactive, Pf growth 48h inactive, Cycloheximide cs 40.1, HCV inhibitor inactive and Shiga toxin inh inactive.
`COc1ccc2oc(=N)c(C(=O)Nc3cccc(C)c3C)cc2c1` gave AMA1-RON2 inh inactive, Pf growth 48h inactive, Cycloheximide cs 30.4, HCV inhibitor inactive, Pf growth 96h inconclusive and Shiga toxin inh 49.3.
`Cc1ccc(C)n1-c1sc2c(c1C#N)CCC(C)C2` (stereo unspecified) gave AMA1-RON2 inh inactive, Cycloheximide cs inactive, HCV inhibitor inactive, Pf growth 96h 6.57µM and Shiga toxin inh inactive.
`COc1ccc(N(C)C(=O)c2cc3c(s2)-c2ccccc2S(=O)(=O)C3)cc1` gave AMA1-RON2 inh inactive, Pf growth 48h 2.9µM, Cycloheximide cs inactive, HCV inhibitor inconclusive, Pf growth 96h inconclusive and Shiga toxin inh inactive.
Cc1nn(C)cc1[C@@H]1C[C@H]2CN(Cc3cccc(Cl)c3)C(=O)[C@]23CCCN13 was read as AMA1-RON2 inh inactive, Pf growth 48h inconclusive, Cycloheximide cs inactive, HCV inhibitor inactive, Pf growth 96h inconclusive and Shiga toxin inh inactive.
Screening NCCCC[C@H]1CN=C(N)N1CCc1cccc2ccccc12 returned AMA1-RON2 inh inactive and HCV inhibitor inactive.
Screening N/C(=N\N=C\c1ccc(O)cc1)c1nonc1N returned AMA1-RON2 inh inactive, Pf growth 48h inactive, Cycloheximide cs 30.0, HCV inhibitor inactive, Pf growth 96h inactive and Shiga toxin inh inactive.
Screening Nn1c(-c2cccs2)nc2sc3c(c2c1=O)CCCC3 returned AMA1-RON2 inh inactive, Pf growth 48h inactive, Cycloheximide cs 35, HCV inhibitor inconclusive, Pf growth 96h inactive and Shiga toxin inh 108.
Screening CCN1CCN(c2ccc(NC(=O)c3ccco3)cc2Cl)CC1 returned AMA1-RON2 inh inactive, Pf growth 48h inactive, Cycloheximide cs 27, HCV inhibitor inactive, Pf growth 96h inactive and Shiga toxin inh 59.
Screening O=C(Nc1ccccc1)N(Cc1ccccc1)CC(O)C(F)(F)F (stereo unspecified) returned AMA1-RON2 inh inactive, Pf growth 48h inactive, Cycloheximide cs inactive, HCV inhibitor inactive, Pf growth 96h inactive and Shiga toxin inh inactive.
O=C(NCCc1ccc(Cl)cc1)C1CCCN1C(=O)Nc1ccccc1 (stereo unspecified) was read as AMA1-RON2 inh inactive, Pf growth 48h inactive, Cycloheximide cs inactive, HCV inhibitor inactive, Pf growth 96h inconclusive and Shiga toxin inh inactive.
